Molecules are shown by their SMILES. Among all 320,000 compounds or so, about 2,800 (0.88%) were called active. For the sample, actives were picked, then their nearest neighbours and some compounds at random. Values without a mark were called inactive.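 How the source made its calls: active means inhibition above the mean inhibition of all tested compounds plus 3 SD, computed separately for each screening campaign (cut at about 15% in these data); inactive means the rest.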

Drawing on PubChem BioAssay AID2235 (The Scripps Research Institute Molecular Screening Center, 2010), this text covers inhibition for 66 molecules.

For the assay, the target named is Serine/threonine-protein phosphatase PP1-alpha catalytic subunit (Homo sapiens) (UniProt P62136). In words: PP1-alpha phosphatase inhibitors, primary screen, counter-screen for PP5 inhibitor project, biochemical, fluorescence, OMFP substrate, single point (AID 2235). To be noted: purified PP1alpha, at 6.7 µM, active compounds read high. For orientation: Counterscreens check selectivity or assay interference.
Sequence of Serine/threonine-protein phosphatase PP1-alpha catalytic subunit (Homo sapiens) (P62136 whole entry, looked up): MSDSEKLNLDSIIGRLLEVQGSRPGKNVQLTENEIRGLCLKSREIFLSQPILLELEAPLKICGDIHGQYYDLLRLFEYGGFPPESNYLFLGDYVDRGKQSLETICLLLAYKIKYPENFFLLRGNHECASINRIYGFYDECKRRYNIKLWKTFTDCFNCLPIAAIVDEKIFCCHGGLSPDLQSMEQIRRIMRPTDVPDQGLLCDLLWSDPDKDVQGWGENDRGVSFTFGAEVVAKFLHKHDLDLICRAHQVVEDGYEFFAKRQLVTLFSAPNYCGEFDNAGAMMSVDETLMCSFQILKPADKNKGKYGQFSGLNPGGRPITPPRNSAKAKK
The inhibition is the drop in the measured response relative to a control, in per cent. Regarding `CCc1ccc(Nc2n[n+](-c3ccccc3)c(-c3cccc(Cl)c3Cl)s2)cc1`, the inhibition is 14.2%.

Regarding `Cc1ccc(OCCC(=O)OCC(=O)N2c3ccccc3NC(=O)C2(C)C)cc1`, the inhibition is 0.61%.

Take `CCOC(=O)c1ccc[n+](CC(=O)Nc2ccccc2OC(F)F)c1`: the inhibition was -3.16%.

On to `Cc1cccc(Nc2nnc(SCC(=O)c3c(N)n(C4CC4)c(=O)[nH]c3=O)s2)c1C`, for which the inhibition is -0.71%.

Take `COc1cc2nc(Cl)nc(NCCO)c2cc1OC`: the inhibition is -3.14%.

As for `Cc1onc(-c2ccccc2Cl)c1C(=O)N(Cc1ccc(N(C)C)cc1)C(C)C`, the inhibition is 0.01%.

As for `OCCCN1c2ccccc2Nc2nnc(-c3ccccc3)cc21`, the inhibition was 21.4% (active).

On to `Cc1ccc(C2=N/C(=C\c3ccc(OS(=O)(=O)c4ccc(C)cc4)cc3)C(=O)O2)cc1`, for which the inhibition is 0.93%.

In the case of `COc1cc(C(C(=O)NC2CCCC2)N(Cc2ccccc2)C(=O)c2snc(C(N)=O)c2N)ccc1O` (stereo unspecified), the inhibition was -0.55%.

With `C[N+](C)(C)CCOP(=O)([O-])OC[C@H](O)CO`, the inhibition is -5.96%.

Take `Cc1ccc(-n2c(SCC(=O)N/N=C/C=C/c3ccccc3[N+](=O)[O-])nc3ccccc3c2=O)cc1`: the inhibition was 16.8% (active).

`Cc1ccc2nc(N3CCN(C(=O)c4ccco4)CC3)sc2c1`: the inhibition is -4.18%.

For `CCOc1ccc(N(CC(=O)Nc2cccc(OC)c2)S(C)(=O)=O)cc1`, the inhibition is -2.47%.

As for `O=C(Nn1c(SCc2ccc([N+](=O)[O-])cc2)nc2ccccc2c1=O)c1ccc(F)cc1`, the inhibition is 15.9% (active).

In the case of `CC1(C)C2CC=C(/C=N/NC(=O)c3ccc(Cl)cc3)C1C2` (stereo unspecified), the inhibition was 0.59%.

Take `COc1ccc2nc(NC(=O)c3ccc(Br)s3)sc2c1`: the inhibition was 3.31%.

With `CS(=O)(=O)c1ccc2c(c1)SC1=NC(=O)/C(=C/c3ccco3)C(=N)N12`, the inhibition was 24.5% (active).

For `NC(N)=N/N=C/c1ccc(OCc2ccc(Cl)cc2Cl)cc1`, the inhibition is 37.2% (active).

`CC(=O)Oc1ccccc1C1=NN(C(C)=O)C(c2ccccc2)C1` (stereo unspecified): the inhibition was -2.36%.

`COc1c(F)c(F)c(-c2csc(N)n2)c(F)c1F`: the inhibition is -1.76%.

With `O=C(C1CCCO1)N1CCN(S(=O)(=O)c2ccc(Br)cc2)CC1` (stereo unspecified), the inhibition is 0%.

In the case of `CSCc1nnc(NC(=O)c2ccc(S(=O)(=O)N3CCCCC3C)cc2)o1` (stereo unspecified), the inhibition is 16.8% (active).

Regarding `CN(C(=O)COC(=O)c1nc(Cl)ccc1Cl)C1CCS(=O)(=O)C1` (stereo unspecified), the inhibition is -2.63%.

Consider `C=CCSc1nnc(N2C(=O)C(O)=C(C(=O)c3ccco3)C2c2ccc(F)cc2)s1` (stereo unspecified), for which the inhibition was 10.6%.

Regarding `O=C(N=C1SC2CS(=O)(=O)CC2N1c1cc(Cl)ccc1Cl)C1CC1` (stereo unspecified), the inhibition is 18.9% (active).

In the case of `COC(=O)C1=C(O)/C(=C/c2ccc(OCC(=O)Nc3ccccc3)cc2)N=C1C`, the inhibition is 1.71%.

For the molecule `CCCCN(CC)C(=O)c1ccccc1Oc1ccccc1`, the inhibition is -1.38%.

Consider `CC(=O)c1ccc(N2CCN(S(=O)(=O)c3c(C)[nH]c(=O)[nH]c3=O)CC2)cc1`, for which the inhibition was -4.3%.

For the molecule `CCC(=O)NC(=Nc1nc2ccccc2s1)NC(=O)CC`, the inhibition was -4.21%.

Regarding `COc1cccc(/C=N/Nc2cc(C)nc(-c3ccccc3O)n2)c1O`, the inhibition is 6.15%.

Take `OCCN(Cc1ccccc1)Cc1ccc(Cl)cc1`: the inhibition is 5.28%.

On to `O=C1/C(=C/c2cccs2)CCC1C1CCCC1` (stereo unspecified), for which the inhibition was -2.41%.

For the molecule `Cc1ccc(-c2nc3ccccc3[nH]2)cc1N`, the inhibition is -2.81%.

`CCCn1c(C)cc(-c2csc(NC(=O)CCc3nc4ccccc4c(=O)[nH]3)n2)c1C`: the inhibition was 15.3% (active).

With `COc1cc(C2C(C(=O)c3ccco3)=C(O)C(=O)N2c2cc(C)on2)ccc1OCc1ccccc1` (stereo unspecified), the inhibition was 13.9%.

On to `Cc1nnc(NC(=O)CCC(=O)N2CCC(C)CC2)s1`, for which the inhibition was -0.54%.

As for `O=C(NCc1ccccn1)c1ccc2nc(-c3ccco3)c(-c3ccco3)nc2c1`, the inhibition is 31.1% (active).

On to `CCOc1cc(C)ccc1OCc1nnc(SCC(=O)Nc2cccc(C(=O)O)c2)n1-c1ccccc1`, for which the inhibition was -6.28%.

For `CC(=O)Nc1ccc(NC(=O)CSc2nnc(C3CC3)n2-c2ccccc2)cc1`, the inhibition was -2.45%.

As for `O=C(CN1CCN(c2ccc(F)cc2)CC1)Nc1ccccc1`, the inhibition was 2.42%.

Turning to `COc1cccc(/C=N/NC(=O)c2[nH]nc3c2CCc2ccccc2-3)c1O`, the inhibition was 25% (active).

Regarding `c1ccc(C2CNCc3c2ccc2ccccc32)cc1` (stereo unspecified), the inhibition was 3.78%.

As to `O=C(CN1C(=O)NC(Cc2ccccc2)(Cc2ccccc2)C1=O)NCC1CCCCC1`, the inhibition is -3.39%.

Regarding `O=C(O)c1cccc(N=NN2CCCCCC2)c1`, the inhibition is 2.62%.

On to `CCCNC(=O)c1ccc(N2CCC3(CC2)CC(c2ccc(Cl)cc2)=NO3)c([N+](=O)[O-])c1`, for which the inhibition is -4.68%.

With `Nn1c(SCc2ccccc2)nnc1C1CCCCC1`, the inhibition was -2.09%.

Consider `Cc1cccc(OCC(O)Cn2c(=N)n(CCN3CCOCC3)c3ccccc32)c1` (stereo unspecified), for which the inhibition was 26% (active).

In the case of `Cc1ccc(NC(=O)CN(C)C(=O)COC(=O)c2nccnc2N)cc1`, the inhibition was 6.11%.

As for `Cc1ccc2c(Cl)c(C(=O)Nc3nn[nH]n3)sc2c1`, the inhibition was 10.3%.

For the molecule `Oc1c(C(c2ccccn2)N2CCOCC2)ccc2cccnc12` (stereo unspecified), the inhibition was 78.5% (active).

On to `Cc1nc(NC(=O)C2CCCCC2)sc1C`, for which the inhibition is -0.06%.

With `CCN(CCCNC(=O)c1ccc2c(c1)NC(=O)CN2C)c1cccc(C)c1`, the inhibition is -0.43%.

For `CCCCn1c(N)c(N(CCOC)C(=O)c2cccc(OCc3ccccc3)c2)c(=O)[nH]c1=O`, the inhibition was -1.96%.

For the molecule `Cc1ccc(NC(=O)/C(=C/c2ccc([N+](=O)[O-])cc2)NC(=O)c2ccccc2)cc1`, the inhibition was 1.49%.

Regarding `O=C(/C=C/c1ccc(F)cc1)NCCNC(=O)/C=C/c1ccc(F)cc1`, the inhibition was -0.56%.

With `C=CCOc1ccc(/C=C2\SC(=S)N(CCC(=O)O)C2=O)cc1`, the inhibition is 6.24%.

For the molecule `Cc1ccc(NC(=O)CSc2nnc(COc3ccccc3C)o2)cc1`, the inhibition is -4.67%.

`O=C(Nc1ccc(S(=O)(=O)Nc2nccs2)cc1)c1cc(=O)[nH]c2ccccc12`: the inhibition was 0.73%.

`CCOc1cc(-c2nc3cc(C)ccn3c2NCC2CCCO2)ccc1O` (stereo unspecified): the inhibition is -2.03%.

As to `COc1ccc(C2C(C(C)=O)=C(O)C(=O)N2Cc2cccnc2)cc1` (stereo unspecified), the inhibition was -4.55%.

On to `CC1CCCN(S(=O)(=O)c2ccc(C(=O)Nc3nnc(-c4ccncc4)o3)cc2)C1` (stereo unspecified), for which the inhibition is 7.97%.

For `Cn1c(=N)n(CC(O)c2ccccc2)c2ccccc21` (stereo unspecified), the inhibition is -1.18%.

Consider `FC(F)(F)c1nc(-c2ccccc2)ncc1-c1nnnn1-c1ccccc1`, for which the inhibition is 0.75%.

With `C#CCOCCOCCOCCNc1nc(N2CCN(C(=O)CCCCCCCCCCNC(=O)[C@H](CCCCN)n3cc(C)nn3)CC2)nc(N2CCN(C(=O)CCCCCCCCCCNC(=O)[C@H](CO)n3cc(CCCSC)nn3)CC2)n1`, the inhibition was 64.8% (active).

Turning to `Cc1ccc2nc(N(CCN(C)C)C(=O)C3=COCCO3)sc2c1`, the inhibition is -4.21%.

Turning to `CCOc1ccc(CNC(=O)C2CCCN(c3nnc(C)c4c(C)n(-c5ccccc5)nc34)C2)cc1` (stereo unspecified), the inhibition is 1.12%.
